Results reported in PubChem BioAssay.
For part of these data: Measured potencies and affinities stand elsewhere. Calls of active or inactive are those of the source. Unless noted, no rule for the calls is given here.

Experiments:
[1] = antimalarial activity against Dd2 strain (AID 2302;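 active = growth inhibition above 50% at the single 2 µM test dose, taken to imply half-maximal potency below 2 µM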;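 also: 0% = DMSO untreated growth and 100% = chloroquine plus artemisinin killed control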); conditions: P. falciparum Dd2 in RBCs, LDH growth readout, 72 h; at 2 µM; hits give high values
[2] = HepG2 cytotoxicity, primary screen, cytotoxicity control for P. falciparum antimalarial project, cell-based, ATP luminescence (AID 2303;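 active = inhibition above 50%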;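 also: 0% = DMSO wells and 100% = digitonin-killed cells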); conditions: HepG2 viability, 24-48 h, at 10 µM, hits give high values
[3] = molecular target: L-lactate dehydrogenase (Plasmodium falciparum (isolate CDC / Honduras)) (UniProt Q27743); experiment: PfLDH activity inhibition – cell lysate, 3D7 strain, counter-screen for P. falciparum growth inhibition project (AID 2304);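 also: 0% = vehicle and 100% = reference inhibitor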; conditions: P. falciparum 3D7 crude extract, LDH APAD/NBT absorbance; at 2 µM; hits give high values
[4] = inhibition of 3D7 malaria parasite growth – strain 3D7 (AID 2306);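 also: 0% = DMSO wells and 100% = chloroquine plus artemisinin control wells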; conditions: P. falciparum 3D7 erythrocytic growth, LDH absorbance, 72 h; at 2 µM; hits give high values
[5] = molecular target: Calcium-dependent protein kinase 1 (Plasmodium falciparum (isolate 3D7)) (UniProt P62344); experiment: PfCDPK1 kinase inhibitors, biochemical, TCAMS library (AID 1159585; cut-off not given, nearly all actives have IC50 up to about 0.98 µM;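 also: inhibitors leave more ATP so luminescence rises with inhibition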); conditions: recombinant PfCDPK1, Kinase-Glo ATP depletion luminescence
[6] = molecular target: Plasmodium falciparum protein kinase 6 (PK6, PF3D7_1337100) (UniProt Q8IDW1); experiment: PfPK6 kinase inhibitors, biochemical, TCAMS library (AID 1159586); conditions: recombinant PfPK6, Kinase-Glo ATP depletion luminescence
[7] = molecular target: Protein kinase 7 (PK7), Plasmodium falciparum 3D7 (PF3D7_0213400) (UniProt Q7YTF7); experiment: inhibition of Plasmodium PK7 catalytic activity – biochemical, TCAMS antimalarial set, Kinase-Glo luminescence (AID 1159587); conditions: recombinant PfPK7, Kinase-Glo ATP depletion luminescence
[8] = molecular target: Calcium-dependent protein kinase 4 (Plasmodium falciparum (isolate 3D7)) (UniProt Q8IBS5); experiment: PfCDPK4 kinase inhibitors, biochemical, TCAMS library (AID 1159588; cut-off not given, nearly all actives have IC50 up to about 0.91 µM); conditions: recombinant PfCDPK4, Kinase-Glo ATP depletion luminescence
Sequence of Calcium-dependent protein kinase 4 (Plasmodium falciparum (isolate 3D7)) (Q8IBS5 whole entry, looked up): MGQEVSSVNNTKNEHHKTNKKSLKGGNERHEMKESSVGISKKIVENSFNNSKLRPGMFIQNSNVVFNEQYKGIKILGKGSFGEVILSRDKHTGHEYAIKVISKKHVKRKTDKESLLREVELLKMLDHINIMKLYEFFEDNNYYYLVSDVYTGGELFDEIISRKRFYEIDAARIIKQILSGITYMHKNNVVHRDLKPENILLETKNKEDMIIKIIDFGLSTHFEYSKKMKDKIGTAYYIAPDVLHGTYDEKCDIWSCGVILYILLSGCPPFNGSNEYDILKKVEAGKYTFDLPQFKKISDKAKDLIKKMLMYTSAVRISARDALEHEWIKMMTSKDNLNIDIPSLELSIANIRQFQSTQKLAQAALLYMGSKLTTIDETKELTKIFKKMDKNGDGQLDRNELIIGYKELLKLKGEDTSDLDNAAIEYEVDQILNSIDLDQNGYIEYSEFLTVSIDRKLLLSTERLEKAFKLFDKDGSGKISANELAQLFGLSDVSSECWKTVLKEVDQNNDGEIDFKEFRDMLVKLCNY

Sequence of Calcium-dependent protein kinase 1 (Plasmodium falciparum (isolate 3D7)) (P62344 whole entry, looked up): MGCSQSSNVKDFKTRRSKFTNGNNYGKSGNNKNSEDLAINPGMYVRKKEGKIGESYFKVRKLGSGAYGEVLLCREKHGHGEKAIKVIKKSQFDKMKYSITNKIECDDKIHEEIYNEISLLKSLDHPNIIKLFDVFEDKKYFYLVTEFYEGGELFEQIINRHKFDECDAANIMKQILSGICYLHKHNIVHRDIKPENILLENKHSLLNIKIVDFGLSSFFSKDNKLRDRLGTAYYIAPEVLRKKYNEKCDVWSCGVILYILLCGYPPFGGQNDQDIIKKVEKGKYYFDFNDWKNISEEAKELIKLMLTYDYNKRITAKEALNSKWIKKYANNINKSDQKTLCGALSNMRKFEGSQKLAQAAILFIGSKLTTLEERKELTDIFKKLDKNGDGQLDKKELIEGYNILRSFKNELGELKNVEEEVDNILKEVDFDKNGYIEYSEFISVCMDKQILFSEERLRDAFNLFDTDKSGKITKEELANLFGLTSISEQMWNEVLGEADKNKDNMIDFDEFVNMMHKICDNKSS
Sequence of L-lactate dehydrogenase (Plasmodium falciparum (isolate CDC / Honduras)) (Q27743 whole entry, looked up): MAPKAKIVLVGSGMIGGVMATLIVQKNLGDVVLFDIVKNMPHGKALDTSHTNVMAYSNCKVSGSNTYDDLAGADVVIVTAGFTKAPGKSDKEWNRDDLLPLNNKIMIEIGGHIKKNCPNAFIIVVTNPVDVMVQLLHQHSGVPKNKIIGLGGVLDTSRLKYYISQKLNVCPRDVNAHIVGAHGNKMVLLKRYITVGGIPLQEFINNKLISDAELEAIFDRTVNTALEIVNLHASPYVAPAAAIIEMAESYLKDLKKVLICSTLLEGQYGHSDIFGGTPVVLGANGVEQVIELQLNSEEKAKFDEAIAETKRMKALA
Sequence of Plasmodium falciparum protein kinase 6 (PK6, PF3D7_1337100) (Q8IDW1 1-305): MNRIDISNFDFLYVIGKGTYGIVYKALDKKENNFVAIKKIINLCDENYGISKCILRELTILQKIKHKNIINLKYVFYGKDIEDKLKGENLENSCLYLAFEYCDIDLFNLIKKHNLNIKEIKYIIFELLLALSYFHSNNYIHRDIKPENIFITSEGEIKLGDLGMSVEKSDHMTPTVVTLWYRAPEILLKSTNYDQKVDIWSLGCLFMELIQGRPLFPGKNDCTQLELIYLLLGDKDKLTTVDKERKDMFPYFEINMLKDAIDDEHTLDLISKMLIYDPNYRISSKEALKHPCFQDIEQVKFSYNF
Sequence of Protein kinase 7 (PK7), Plasmodium falciparum 3D7 (PF3D7_0213400) (Q7YTF7 1-343): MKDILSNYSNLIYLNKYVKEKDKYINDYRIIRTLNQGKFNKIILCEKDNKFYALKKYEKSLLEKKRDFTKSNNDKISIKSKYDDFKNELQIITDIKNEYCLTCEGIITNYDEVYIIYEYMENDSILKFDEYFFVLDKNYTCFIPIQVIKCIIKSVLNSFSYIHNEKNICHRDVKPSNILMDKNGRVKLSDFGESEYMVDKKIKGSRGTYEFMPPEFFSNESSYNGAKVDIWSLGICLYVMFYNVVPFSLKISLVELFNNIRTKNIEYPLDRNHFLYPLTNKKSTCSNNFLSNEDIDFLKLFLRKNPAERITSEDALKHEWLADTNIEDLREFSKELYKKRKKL

Cc1cccc2[nH]c(-c3cccc(-c4cccc(NC(=O)CCc5cnc[nH]5)c4)c3)nc12
inactive: inhibition [2] 16% | inhibition [3] 0% | outcome [5] | outcome [6] | outcome [7] | outcome [8]
active: growth inhibition [1] 86% | growth inhibition [4] 102%

COc1ccc2nccc([C@@H](O)CN3CCC(NC(=O)c4ccc(C5(C(F)(F)F)N=N5)cc4)CC3)c2c1
inactive: growth inhibition [1] 41% | inhibition [2] 8% | inhibition [3] -8% | outcome [5] | outcome [6] | outcome [7] | outcome [8]
active: growth inhibition [4] 97%

O=S(=O)(c1c(Cl)cc(Cl)cc1Cl)N1CCCCC(c2ccc(F)c(F)c2)=N1
active: growth inhibition [1] 65% | growth inhibition [4] 87%
inactive: inhibition [2] 5% | inhibition [3] -1% | outcome [5] | outcome [6] | outcome [7] | outcome [8]

Brc1ccc(Nc2nc(NCc3ccccc3)c3ccccc3n2)cc1
inactive: inhibition [2] 24% | inhibition [3] -4% | outcome [5] | outcome [6] | outcome [7] | outcome [8]
active: growth inhibition [1] 99% | growth inhibition [4] 101%

COc1ccc2nc(C)cc(Nc3ccc(N4CCN(C)CC4)cc3)c2c1
active: growth inhibition [4] 101%
inactive: growth inhibition [1] 3% | inhibition [2] 1% | inhibition [3] -1% | outcome [5] | outcome [6] | outcome [7] | outcome [8]

N=C(N)CCN(Cc1ccc(Cl)cc1)c1ccc(Cl)cc1
active: growth inhibition [1] 92% | growth inhibition [4] 96%
inactive: inhibition [2] 22% | inhibition [3] 5% | outcome [5] | outcome [6] | outcome [7] | outcome [8]

O=C(/C=C/c1ccccc1O)N1CCC(CCN2CCC(c3c[nH]c4ccccc34)CC2)CC1
active: growth inhibition [4] 100%
inactive: growth inhibition [1] 15% | inhibition [2] 46% | inhibition [3] -1% | outcome [5] | outcome [6] | outcome [7] | outcome [8]

CNC(=O)c1cc(S(=O)(=O)N2CCN(c3ccccn3)CC2)c(C)s1
inactive: inhibition [2] -2% | inhibition [3] -1% | outcome [5] | outcome [6] | outcome [7] | outcome [8]
active: growth inhibition [1] 52% | growth inhibition [4] 91%

CCOC(=O)C(NC(=O)Cc1ccccc1)C(C)C (configuration not stated)
active: growth inhibition [1] 98% | growth inhibition [4] 96%
inactive: inhibition [2] 39% | inhibition [3] 4% | outcome [5] | outcome [6] | outcome [7] | outcome [8]

CN(C)CCCOC(=O)c1cc2cc(-c3ccccc3)ccc2n1S(=O)(=O)Cc1ccccc1
active: growth inhibition [1] 70% | growth inhibition [4] 101%
inactive: inhibition [2] 13% | inhibition [3] -5% | outcome [5] | outcome [6] | outcome [7] | outcome [8]

CCOC(=O)c1cn(CC)c2cc(N3CCCCC3)c(F)cc2c1=O
inactive: inhibition [2] 0% | inhibition [3] 2% | outcome [5] | outcome [6] | outcome [7] | outcome [8]
active: growth inhibition [1] 96% | growth inhibition [4] 97%

CCc1cc(-c2onc(C(F)(F)F)c2-c2ccccc2)c(O)cc1OC
inactive: inhibition [2] 16% | inhibition [3] -2% | outcome [5] | outcome [6] | outcome [7] | outcome [8]
active: growth inhibition [1] 73% | growth inhibition [4] 98%

C[C@@H](N=C(Nc1ccc(-c2ccccc2)cc1)Nc1ccc(C#N)cc1O)c1ccc(Br)cc1
inactive: inhibition [2] 9% | inhibition [3] 2% | outcome [5] | outcome [6] | outcome [7] | outcome [8]
active: growth inhibition [1] 95% | growth inhibition [4] 99%

O=C(Nc1ccc(-c2nc3ccccc3[nH]2)cc1)c1cccc(S(=O)(=O)N2CCCC2)c1
inactive: inhibition [2] 0% | inhibition [3] -5% | outcome [5] | outcome [6] | outcome [7] | outcome [8]
active: growth inhibition [1] 64% | growth inhibition [4] 100%

CNC(=O)/C=C/c1cc(NC(=O)Nc2cc(C)nc3c(F)cccc23)ccc1OC
inactive: inhibition [2] -3% | inhibition [3] 2% | outcome [5] | outcome [6] | outcome [7] | outcome [8]
active: growth inhibition [1] 70% | growth inhibition [4] 98%

NC1CCN(CCNCc2cccc(-c3ccc(-c4nc5ccc(C(F)(F)F)cc5[nH]4)cc3)c2)C1 (configuration not stated)
active: growth inhibition [1] 75% | growth inhibition [4] 98%
inactive: inhibition [2] 19% | inhibition [3] 1% | outcome [5] | outcome [6] | outcome [7] | outcome [8]

Cc1cccc2[nH]c(-c3ccc(-c4ccc(NC(=O)NCc5ccc(F)cc5)cc4)cc3)nc12
inactive: inhibition [3] -3% | outcome [5] | outcome [6] | outcome [7] | outcome [8]
active: growth inhibition [1] 99% | inhibition [2] 70% | growth inhibition [4] 100%

CN1CCCC(CN2CCN(Cc3cccc(-c4cccc(-c5nc6ccccc6[nH]5)c4)c3)CC2)C1 (configuration not stated)
inactive: inhibition [2] 45% | inhibition [3] -8% | outcome [5] | outcome [6] | outcome [7] | outcome [8]
active: growth inhibition [1] 99% | growth inhibition [4] 100%

Cc1cc(C(=O)Nc2ccc3c(ccn3C3CCCN(Cc4ccc(C(F)(F)F)cc4F)CC3)c2)no1 (configuration not stated)
active: growth inhibition [1] 95% | growth inhibition [4] 92%
inactive: inhibition [2] 19% | inhibition [3] -1% | outcome [5] | outcome [6] | outcome [7] | outcome [8]

CCOc1c(CNCCCNc2nc3ccccc3[nH]2)cc(Br)cc1OC
active: growth inhibition [4] 99%
inactive: growth inhibition [1] 0% | inhibition [2] 29% | inhibition [3] 2% | outcome [5] | outcome [6] | outcome [7] | outcome [8]

Cc1ccn2c(N(Cc3ccccc3)C(=O)c3ccc(Cl)c(Cl)c3)c(-c3ccccc3)nc2c1
active: growth inhibition [4] 95%
inactive: growth inhibition [1] -5% | inhibition [2] -20% | inhibition [3] -7% | outcome [5] | outcome [6] | outcome [7] | outcome [8]

O=C(NCCN1CCCC1)N1CCCN(c2ncnc3cc(-c4ccc(F)cc4)sc23)CC1
inactive: growth inhibition [1] 19% | inhibition [2] 5% | inhibition [3] 5% | outcome [5] | outcome [6] | outcome [7] | outcome [8]
active: growth inhibition [4] 81%

COc1ccc(CN2CCC(CNCCc3c(Cl)cccc3Cl)CC2)cc1
active: growth inhibition [1] 69% | growth inhibition [4] 98%
inactive: inhibition [2] 45% | inhibition [3] -11% | outcome [5] | outcome [6] | outcome [7] | outcome [8]

COc1ccc2c(c1)CCN(CCN1CCC(CNC(=O)c3ccc(-c4ccc(C#N)cc4)cc3)CC1)C2
active: growth inhibition [1] 51% | growth inhibition [4] 100%
inactive: inhibition [2] 40% | inhibition [3] 2% | outcome [5] | outcome [6] | outcome [7] | outcome [8]

CCC(C)NC(=O)Nc1ccc(-c2cccc(-c3nc4c(C)cccc4[nH]3)c2)cc1 (configuration not stated)
active: growth inhibition [1] 83% | inhibition [2] 55% | growth inhibition [4] 102%
inactive: inhibition [3] 6% | outcome [5] | outcome [6] | outcome [7] | outcome [8]

O=C(NCCCCN1CCC(c2ccc(Br)cc2)CC1)c1ccc(NC(=O)c2ccc(Cl)cc2)cc1
inactive: inhibition [2] 17% | inhibition [3] 0% | outcome [5] | outcome [6] | outcome [7] | outcome [8]
active: growth inhibition [1] 86% | growth inhibition [4] 100%

CN(C)CCN1CCN(Cc2ccc(-c3cccc(-c4nc5ccccc5[nH]4)c3)cc2)CC1
inactive: inhibition [2] 25% | inhibition [3] -7% | outcome [5] | outcome [6] | outcome [7] | outcome [8]
active: growth inhibition [1] 100% | growth inhibition [4] 102%

CN1CCN(c2nsc3ccc(-c4ccc(NC(=O)Nc5ccccc5)cc4)cc23)CC1
inactive: inhibition [2] 38% | inhibition [3] -1% | outcome [5] | outcome [6] | outcome [7] | outcome [8]
active: growth inhibition [1] 98% | growth inhibition [4] 102%

Cc1cccc2[nH]c(-c3ccc(-c4cccc(CN5CCN(CC6CCCN(C)C6)CC5)c4)s3)nc12 (configuration not stated)
active: growth inhibition [1] 99% | growth inhibition [4] 100%
inactive: inhibition [2] 47% | inhibition [3] 4% | outcome [5] | outcome [6] | outcome [7] | outcome [8]

CCC(CC)CN1C(=O)C(C)(c2ccccc2)N=C1N (configuration not stated)
inactive: growth inhibition [1] 11% | inhibition [2] 1% | inhibition [3] -2% | outcome [5] | outcome [6] | outcome [7] | outcome [8]
active: growth inhibition [4] 84%

N#Cc1ccc(N(CCOc2ccc(Cl)cc2)Cc2ccccc2C(F)(F)F)cc1C(F)(F)F
inactive: inhibition [2] 3% | inhibition [3] 2% | outcome [5] | outcome [6] | outcome [7] | outcome [8]
active: growth inhibition [1] 64% | growth inhibition [4] 91%

Nc1nc(N)c2c(ccc3c2ccn3CCCC(F)(F)F)n1
active: inhibition [2] 66% | growth inhibition [4] 97%
inactive: growth inhibition [1] 34% | inhibition [3] 0% | outcome [5] | outcome [6] | outcome [7] | outcome [8]

COc1ccc(-c2ccc(NC(=O)c3cccc(C#N)c3)cc2)cc1CN1CCNCC1
inactive: growth inhibition [1] 47% | inhibition [2] 30% | inhibition [3] 8% | outcome [5] | outcome [6] | outcome [7] | outcome [8]
active: growth inhibition [4] 101%

CC(=O)Nc1cccc(C(=O)Nc2ccc(-c3cccc(-c4nc5ccc(F)cc5[nH]4)c3)cc2)c1
inactive: growth inhibition [1] 8% | inhibition [3] 0% | outcome [5] | outcome [6] | outcome [7] | outcome [8]
active: inhibition [2] 90% | growth inhibition [4] 96%

CC(C)c1ccc(C(NC(=O)C2CCCCC2)c2ccc3cccnc3c2O)cc1 (configuration not stated)
active: growth inhibition [1] 70% | growth inhibition [4] 89%
inactive: inhibition [2] 46% | inhibition [3] -8% | outcome [5] | outcome [6] | outcome [7] | outcome [8]

NS(=O)(=O)Cc1cccc(-c2ccnc3ccc(-c4cccc(S(N)(=O)=O)c4)cc23)c1
inactive: growth inhibition [1] 42% | inhibition [2] 39% | inhibition [3] -2% | outcome [5] | outcome [6] | outcome [7] | outcome [8]
active: growth inhibition [4] 98%

O=C(NCc1cccc(F)c1)Nc1cccc(-c2cccc(-c3nc4ccc(C(F)(F)F)cc4[nH]3)c2)c1
inactive: growth inhibition [1] 32% | inhibition [3] -7% | outcome [5] | outcome [6] | outcome [7] | outcome [8]
active: inhibition [2] 55% | growth inhibition [4] 93%

CC1CCCCC1N(C)C1CCN(CCCNC(=O)C=Cc2ccccc2Cl)CC1 (configuration not stated)
inactive: growth inhibition [1] 14% | inhibition [2] 30% | inhibition [3] 3% | outcome [5] | outcome [6] | outcome [7] | outcome [8]
active: growth inhibition [4] 100%

CCC(C)NC(=O)Cn1c2ncccc2c(=O)n1-c1ccc(C)cc1 (configuration not stated)
active: growth inhibition [1] 63% | growth inhibition [4] 95%
inactive: inhibition [2] 4% | inhibition [3] 4% | outcome [5] | outcome [6] | outcome [7] | outcome [8]
